# Results: PubChem BioAssay (EPA / NIEHS)
# Inconclusive results are not listed. Calls of active or inactive are those of the source. Rule for the calls, unless noted: active = hit-call score of the fitted dose curve at least 0.9, where 1 is the maximum; inconclusive = response in the unintended direction; inactive = score below 0.9.
# How the values were obtained:
# [1] = molecular target: Agonist Androgen Response Element (ARE), AR (gene 367) (UniProt P10275); assay: OT_AR_ARELUC_AG_1440: Odyssey Thera (OT) 24-hour CHO-K1 Luciferase Assay for Agonist Androgen Response Element (ARE) (AID 2283379)
# How it was run: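 Readout: luciferase bioluminescence from CHO-K1 ARE-luc cells, measured 24 h post-dosing; agonism = increased mean luminescence vs DMSO controls, fitted in positive direction.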
# [2] = molecular target: Estrogen receptor beta (Homo sapiens) (UniProt Q92731); assay: OT_ER_ERbERb_1440: Odyssey Thera (OT) 24-hour HEK293T Protein-Complementation Assay for Estrogen Receptor-beta/-beta Homodimer (AID 2283380);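 note: fluorescence gain from ER beta LBD homodimer complementation read by laser scanning cytometry; scored as signal increase over DMSO baseline for both agonists and antagonists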
# How it was run: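 Fluorescence increase, nuclear for agonists or whole-cell for antagonists, relative to DMSO vehicle, quantified by laser scanning cytometer after fixation and Draq5 staining. Readout from 24 h treatment of HEK293T cells carrying complementation-paired ER beta LBD (aa 310-547).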
# [3] = molecular target: Bile acid receptor (Homo sapiens) (UniProt Q96RI1); assay: OT_FXR_FXRSRC1_0480: Odyssey Thera (OT) 8-hour HEK293T Protein-Complementation Assay for Farnesoid X receptor/SRC-1 Co-activator (AID 2283383)
# How it was run: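 Readings were taken 8 h after dosing HEK293T cells in a split-reporter complementation format pairing FXR with SRC-1. Increased fluorescence relative to DMSO-treated wells defined activity.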
# [4] = molecular target: Bile acid receptor (Homo sapiens) (UniProt Q96RI1); assay: OT_FXR_FXRSRC1_1440: Odyssey Thera (OT) 24-hour HEK293T Protein-Complementation Assay for Farnesoid X receptor/SRC-1 Co-activator (AID 2283384)
# How it was run: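 Single endpoint, analysed for increased fluorescence against DMSO controls. HEK293T cells carrying FXR and SRC-1 linked to complementary reporter halves were exposed to chemicals for 24 h before reading.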
# [5] = molecular target: Retinoic acid receptor RXR-alpha (Homo sapiens) (UniProt P19793); assay: OT_NURR1_NURR1RXRa_0480: Odyssey Thera (OT) 8-hour HEK293T Protein Complementation Assay for Nurr1/retinoid X receptor (RXR) (AID 2283385)
# How it was run: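 Gain in fluorescent complementation signal over DMSO, measured 8 hours after chemical dosing of human kidney HEK293T cells, indicated enhanced Nurr1–RXRα association.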
# [6] = molecular target: human Norepinephrine Transporter (NET), SLC6A2 (gene 6530) (UniProt P23975); assay: NVS_TR_hNET: NovaScreen (NVS) Transporter Assay for human Norepinephrine Transporter (NET) (AID 2283377);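 note: cell-free membrane protein extracted from CHO cells expressing human NET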;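 for AC50: displacement of radioligand from human NET seen as loss of scintillation signal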
# How it was run: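 Single-concentration duplicate screen at 25 uM, then concentration-response for actives; displacement of specific radioligand from human NET in CHO membrane extracts, filter-based scintillation detection at 1 h relative to DMSO.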
# [7] = molecular target: Peroxisome proliferator-activated receptor gamma (Homo sapiens) (UniProt P37231); assay: OT_PPARg_PPARgSRC1_0480: Odyssey Thera (OT) 8-hour Protein-Complementation Assay for Peroxisome Proliferator-activated Receptor Gamma / SRC-1 Co-activator (AID 2283387);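 note: nuclear to cytoplasmic split Venus YFP fluorescence ratio reporting PPARg SRC-1 interaction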
# How it was run: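 Split-YFP (IFP1/IFP2) PPARg/SRC-1 reporter, HEK293T, 37 °C, 5% CO2; 8 h compound; formaldehyde fix + Draq5; high-content imaging, N/C ratio, ≥350 cells/image, positive direction vs DMSO.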
# [8] = molecular target: human Dopamine Transporter (DAT), SLC6A3 (gene 6531) (UniProt Q01959); assay: NVS_TR_hDAT: NovaScreen (NVS) Transporter Assay for human Dopamine Transporter (DAT) (AID 2283374);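 note: activity means loss of bound radioligand signal relative to DMSO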
# How it was run: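 Duplicate single-point screening at 25 uM preceded concentration-series follow-up of actives. Binding was measured by competitive displacement of a radioligand from DAT protein, filter-counted by scintillation 1 h after dosing. Decrease relative to DMSO taken as activity.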
# [9] = molecular target: Estrogen receptor (Homo sapiens) (UniProt P03372); assay: OT_ERa_GFPERaERE_0480: Odyssey Thera (OT) 8-hour HeLa Transcription Induction Assay for Estrogen Receptor (AID 2283381; active = hit-call score of the fitted dose curve at least 0.9, where 1 is the maximum; inactive = score below 0.9)
# How it was run: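 An 8 h HeLa transcription-induction format with a GFP reporter under ERE control, read by fluorescence microscopy; single endpoint fitted positively with DMSO as baseline.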
# [10] = molecular target: Estrogen receptor (Homo sapiens) (UniProt P03372); assay: OT_ERa_GFPERaERE_0120: Odyssey Thera (OT) 2-hour HeLa Transcription Induction Assay for Estrogen Receptor (AID 2283382)
# How it was run: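 Two-hour compound treatment of HeLa cells preceded microscopy imaging of an inducible fluorescent reporter. Image-based quantification gave one endpoint, analysed for signal increase relative to DMSO controls.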
# [11] = molecular target: Retinoic acid receptor RXR-alpha (Homo sapiens) (UniProt P19793); assay: OT_NURR1_NURR1RXRa_1440: Odyssey Thera (OT) 24-hour HEK293T Protein Complementation Assay for Nurr1/retinoid X receptor (RXR) (AID 2283386)
# How it was run: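 Cell-based binding reporter: HEK293T cells, 24 h exposure, fluorescence-detected fragment complementation, DMSO as baseline.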
# [12] = molecular target: Peroxisome proliferator-activated receptor gamma (Homo sapiens) (UniProt P37231); assay: NVS_NR_hPPARg: NovaScreen (NVS) Nuclear Receptor Binding Assay for human Peroxisome Proliferator-activated Receptor gamma (PPARg) (AID 2283370)
# How it was run: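 Cell-free fluorescence polarization binding to human PPARg protein, read 2 h after dosing. Primary screen in duplicate at 25 uM, actives followed in concentration series; loss of signal relative to DMSO scored.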
# Sequence of Estrogen receptor beta (Homo sapiens) (Q92731 whole entry, looked up, the tested form may be a part): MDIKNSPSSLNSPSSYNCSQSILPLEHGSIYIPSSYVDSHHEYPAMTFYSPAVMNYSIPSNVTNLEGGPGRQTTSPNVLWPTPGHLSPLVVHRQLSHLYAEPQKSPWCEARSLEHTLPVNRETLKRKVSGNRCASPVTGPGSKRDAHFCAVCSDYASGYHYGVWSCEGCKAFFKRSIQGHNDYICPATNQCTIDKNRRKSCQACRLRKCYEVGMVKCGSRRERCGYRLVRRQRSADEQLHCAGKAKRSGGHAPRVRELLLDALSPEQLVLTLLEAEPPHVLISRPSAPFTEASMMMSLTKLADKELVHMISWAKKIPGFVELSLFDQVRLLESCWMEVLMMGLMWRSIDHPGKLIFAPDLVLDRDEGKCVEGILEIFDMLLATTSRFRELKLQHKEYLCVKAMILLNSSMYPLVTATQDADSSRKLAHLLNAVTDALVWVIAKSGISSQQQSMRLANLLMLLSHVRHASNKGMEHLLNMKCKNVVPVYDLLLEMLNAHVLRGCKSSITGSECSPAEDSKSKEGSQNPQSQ
# Sequence of Agonist Androgen Response Element (ARE), AR (gene 367) (P10275 whole entry, looked up): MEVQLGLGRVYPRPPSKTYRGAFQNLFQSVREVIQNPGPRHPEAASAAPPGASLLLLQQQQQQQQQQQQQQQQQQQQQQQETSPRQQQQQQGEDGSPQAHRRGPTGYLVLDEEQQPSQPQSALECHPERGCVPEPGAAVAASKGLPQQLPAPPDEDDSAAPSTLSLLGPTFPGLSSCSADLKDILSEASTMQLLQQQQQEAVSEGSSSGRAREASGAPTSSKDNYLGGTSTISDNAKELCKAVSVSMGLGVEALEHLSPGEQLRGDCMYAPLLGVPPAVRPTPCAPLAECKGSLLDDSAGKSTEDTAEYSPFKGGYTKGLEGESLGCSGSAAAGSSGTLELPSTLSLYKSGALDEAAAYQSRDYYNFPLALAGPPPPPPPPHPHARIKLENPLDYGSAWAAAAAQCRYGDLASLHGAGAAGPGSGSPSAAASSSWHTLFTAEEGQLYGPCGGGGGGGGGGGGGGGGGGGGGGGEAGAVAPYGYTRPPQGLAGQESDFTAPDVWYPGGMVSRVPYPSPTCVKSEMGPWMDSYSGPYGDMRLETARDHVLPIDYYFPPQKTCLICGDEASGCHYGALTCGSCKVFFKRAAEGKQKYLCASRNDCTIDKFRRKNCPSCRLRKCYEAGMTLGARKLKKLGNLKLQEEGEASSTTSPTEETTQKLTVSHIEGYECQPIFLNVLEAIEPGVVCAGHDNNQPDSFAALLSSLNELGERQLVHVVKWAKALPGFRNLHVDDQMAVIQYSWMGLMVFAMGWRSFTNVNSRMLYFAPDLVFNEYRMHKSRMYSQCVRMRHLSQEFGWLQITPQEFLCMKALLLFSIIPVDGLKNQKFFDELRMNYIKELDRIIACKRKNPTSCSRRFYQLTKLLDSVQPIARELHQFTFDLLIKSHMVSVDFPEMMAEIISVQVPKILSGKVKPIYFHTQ
# Sequence of Retinoic acid receptor RXR-alpha (Homo sapiens) (P19793 whole entry, looked up, the tested form may be a part): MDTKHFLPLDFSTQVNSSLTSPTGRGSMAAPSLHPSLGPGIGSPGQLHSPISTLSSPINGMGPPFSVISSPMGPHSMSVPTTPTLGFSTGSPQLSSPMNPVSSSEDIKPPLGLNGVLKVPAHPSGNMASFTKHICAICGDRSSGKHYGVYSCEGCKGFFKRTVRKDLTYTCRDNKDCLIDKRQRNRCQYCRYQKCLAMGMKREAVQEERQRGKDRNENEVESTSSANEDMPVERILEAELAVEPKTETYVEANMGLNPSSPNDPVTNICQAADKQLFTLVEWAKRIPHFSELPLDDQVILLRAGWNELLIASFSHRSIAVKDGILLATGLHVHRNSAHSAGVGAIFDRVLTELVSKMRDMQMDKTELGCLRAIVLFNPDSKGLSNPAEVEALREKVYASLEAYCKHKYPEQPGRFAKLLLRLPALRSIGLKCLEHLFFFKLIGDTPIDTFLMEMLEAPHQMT
# Sequence of Peroxisome proliferator-activated receptor gamma (Homo sapiens) (P37231 whole entry, looked up): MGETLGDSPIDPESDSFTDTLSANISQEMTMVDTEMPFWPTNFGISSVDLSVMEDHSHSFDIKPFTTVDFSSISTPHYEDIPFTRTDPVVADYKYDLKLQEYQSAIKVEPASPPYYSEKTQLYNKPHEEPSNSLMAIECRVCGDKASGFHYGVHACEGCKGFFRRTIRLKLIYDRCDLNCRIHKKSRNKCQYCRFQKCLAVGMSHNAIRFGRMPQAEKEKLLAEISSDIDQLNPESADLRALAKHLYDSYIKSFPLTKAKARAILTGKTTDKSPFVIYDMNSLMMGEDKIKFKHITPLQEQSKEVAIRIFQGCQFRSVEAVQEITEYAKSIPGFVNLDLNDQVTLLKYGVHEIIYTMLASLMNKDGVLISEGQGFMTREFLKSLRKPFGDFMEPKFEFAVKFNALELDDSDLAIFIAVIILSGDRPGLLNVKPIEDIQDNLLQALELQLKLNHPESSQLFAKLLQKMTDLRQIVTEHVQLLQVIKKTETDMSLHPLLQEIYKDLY
# Sequence of human Norepinephrine Transporter (NET), SLC6A2 (gene 6530) (P23975 whole entry, looked up): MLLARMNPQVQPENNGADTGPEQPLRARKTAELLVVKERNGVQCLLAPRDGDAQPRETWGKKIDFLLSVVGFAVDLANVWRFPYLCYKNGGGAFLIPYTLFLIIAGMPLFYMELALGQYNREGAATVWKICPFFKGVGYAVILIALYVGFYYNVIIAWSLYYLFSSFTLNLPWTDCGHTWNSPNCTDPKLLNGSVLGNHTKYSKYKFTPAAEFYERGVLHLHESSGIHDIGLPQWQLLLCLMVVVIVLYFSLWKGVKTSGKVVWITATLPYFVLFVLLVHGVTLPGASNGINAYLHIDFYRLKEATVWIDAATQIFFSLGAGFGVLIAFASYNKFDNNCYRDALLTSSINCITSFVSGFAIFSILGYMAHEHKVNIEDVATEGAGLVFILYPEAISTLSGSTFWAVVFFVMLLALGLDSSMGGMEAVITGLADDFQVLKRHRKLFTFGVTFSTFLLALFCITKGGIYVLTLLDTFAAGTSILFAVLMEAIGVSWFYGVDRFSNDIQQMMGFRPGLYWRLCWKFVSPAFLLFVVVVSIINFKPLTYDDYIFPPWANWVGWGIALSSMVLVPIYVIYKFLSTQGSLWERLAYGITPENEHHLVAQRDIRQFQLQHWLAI
# Sequence of Bile acid receptor (Homo sapiens) (Q96RI1 whole entry, looked up): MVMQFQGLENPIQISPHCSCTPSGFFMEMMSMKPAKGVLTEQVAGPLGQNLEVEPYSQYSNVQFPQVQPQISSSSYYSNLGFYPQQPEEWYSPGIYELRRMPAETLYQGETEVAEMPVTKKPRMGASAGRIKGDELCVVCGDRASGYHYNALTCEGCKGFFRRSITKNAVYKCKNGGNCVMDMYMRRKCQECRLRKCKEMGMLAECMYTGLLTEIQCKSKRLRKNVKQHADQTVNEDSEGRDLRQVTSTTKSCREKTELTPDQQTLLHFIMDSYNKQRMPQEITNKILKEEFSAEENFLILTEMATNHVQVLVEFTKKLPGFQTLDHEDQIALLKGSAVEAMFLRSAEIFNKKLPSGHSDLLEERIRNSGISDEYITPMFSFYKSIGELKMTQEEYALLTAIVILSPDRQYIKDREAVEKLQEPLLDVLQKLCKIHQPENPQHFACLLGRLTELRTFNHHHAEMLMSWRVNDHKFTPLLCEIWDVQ
# Sequence of Estrogen receptor (Homo sapiens) (P03372 whole entry, looked up): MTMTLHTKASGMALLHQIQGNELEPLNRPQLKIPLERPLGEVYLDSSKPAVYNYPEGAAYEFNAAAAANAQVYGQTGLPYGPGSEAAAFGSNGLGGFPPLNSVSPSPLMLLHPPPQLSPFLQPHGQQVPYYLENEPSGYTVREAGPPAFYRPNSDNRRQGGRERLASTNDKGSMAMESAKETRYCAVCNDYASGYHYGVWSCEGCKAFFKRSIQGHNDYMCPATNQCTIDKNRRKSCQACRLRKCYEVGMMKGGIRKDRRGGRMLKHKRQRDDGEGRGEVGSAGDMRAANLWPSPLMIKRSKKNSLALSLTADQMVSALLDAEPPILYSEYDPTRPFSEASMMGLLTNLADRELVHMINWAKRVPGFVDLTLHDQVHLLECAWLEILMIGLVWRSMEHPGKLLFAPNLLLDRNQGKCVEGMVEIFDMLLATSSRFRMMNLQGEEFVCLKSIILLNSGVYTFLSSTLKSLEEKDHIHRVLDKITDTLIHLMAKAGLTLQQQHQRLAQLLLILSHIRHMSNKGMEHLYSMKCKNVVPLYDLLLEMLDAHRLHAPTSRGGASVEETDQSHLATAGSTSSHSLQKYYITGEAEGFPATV
# Sequence of human Dopamine Transporter (DAT), SLC6A3 (gene 6531) (Q01959 whole entry, looked up): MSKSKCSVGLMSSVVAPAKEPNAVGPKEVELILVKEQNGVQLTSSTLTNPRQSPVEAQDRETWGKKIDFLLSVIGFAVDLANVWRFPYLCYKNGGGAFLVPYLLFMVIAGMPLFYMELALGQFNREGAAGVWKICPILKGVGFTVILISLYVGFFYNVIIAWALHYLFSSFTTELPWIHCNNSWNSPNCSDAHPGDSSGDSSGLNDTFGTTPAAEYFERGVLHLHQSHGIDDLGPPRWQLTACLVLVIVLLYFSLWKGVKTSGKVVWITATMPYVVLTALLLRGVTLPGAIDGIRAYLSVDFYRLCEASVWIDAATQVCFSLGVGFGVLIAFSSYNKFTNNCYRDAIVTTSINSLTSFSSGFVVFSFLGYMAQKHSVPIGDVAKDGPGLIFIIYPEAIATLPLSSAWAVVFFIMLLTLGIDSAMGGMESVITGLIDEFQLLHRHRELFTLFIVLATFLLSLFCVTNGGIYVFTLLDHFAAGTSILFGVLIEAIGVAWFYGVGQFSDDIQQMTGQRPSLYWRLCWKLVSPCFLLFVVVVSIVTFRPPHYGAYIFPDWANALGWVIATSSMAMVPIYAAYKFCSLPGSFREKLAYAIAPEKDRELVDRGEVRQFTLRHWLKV
compound,measurement,setting,value
CCCCCCCCCCCCCC(=O)OCC(O)CO (stereo not given),outcome,[1],inactive
same,outcome,[2],inactive
same,AC50,[3],79.8 µM (active)
same,AC50,[4],82.9 µM (active)
same,outcome,[5],inactive
COc1cc(Cl)c(OC)cc1N,AC50,[6],25 µM (active)
CCCCCCC(=O)c1ccccc1,outcome,[2],inactive
same,outcome,[3],inactive
same,outcome,[4],inactive
same,outcome,[5],inactive
same,outcome,[7],inactive
CC=Cc1ccc(OC)c(OC)c1,outcome,[6],inactive
COc1ccc(OC)c(N=Nc2c(O)ccc3ccccc23)c1,AC50,[6],17.4 µM (active)
CS(=O)(=O)OCCCCOS(C)(=O)=O,AC50,[8],25 µM (active)
same,outcome,[6],inactive
same,outcome,[9],inactive
same,outcome,[10],inactive
same,outcome,[5],inactive
same,outcome,[11],inactive
same,outcome,[7],inactive
C=CC(=O)OCCCC,outcome,[2],inactive
same,outcome,[3],inactive
same,outcome,[4],inactive
same,outcome,[5],inactive
same,outcome,[11],inactive
COS(=O)(=O)O,outcome,[2],inactive
same,outcome,[3],inactive
c1ccc(Oc2ccccc2)cc1,outcome,[2],inactive
same,outcome,[3],inactive
same,outcome,[5],inactive
Nc1ccc(Cl)c([N+](=O)[O-])c1,outcome,[6],inactive
CCCC(O)C(O)CO (stereo not given),outcome,[6],inactive
OCc1cccc(Oc2ccccc2)c1,outcome,[1],inactive
same,AC50,[2],59.1 µM (active)
same,outcome,[3],inactive
same,outcome,[4],inactive
same,outcome,[5],inactive
same,outcome,[7],inactive
C=C1C[C@]23C[C@@]1(O)CC[C@H]2[C@@]12C=C[C@H](O)[C@@](C)(C(=O)O1)[C@H]2[C@@H]3C(=O)O,outcome,[12],inactive
same,outcome,[3],inactive
same,outcome,[11],inactive
same,outcome,[7],inactive
CC1CCC(C(C)C)C(O)C1 (stereo not given),outcome,[1],inactive
same,outcome,[2],inactive
same,outcome,[3],inactive
same,outcome,[4],inactive
same,outcome,[7],inactive
O=C(CC(=O)c1ccccc1)c1ccccc1,AC50,[2],85.9 µM (active)
same,outcome,[3],inactive
same,outcome,[4],inactive
same,outcome,[5],inactive
same,outcome,[7],inactive
CCCCCCCCCCCCCCCC(=O)OC/C=C(C)/C=C/C=C(C)/C=C/C1=C(C)CCCC1(C)C,outcome,[6],inactive
CC=Cc1ccc(OCC)c(O)c1,AC50,[6],5.31 µM (active)
O=CCc1ccccc1,outcome,[12],inactive
same,AC50,[3],30.1 µM (active)
same,AC50,[5],19.1 µM (active)
same,outcome,[7],inactive
CCCCCCCCSCCO,outcome,[1],inactive
same,AC50,[3],74.1 µM (active)
same,outcome,[4],inactive
same,outcome,[5],inactive
same,outcome,[7],inactive
CCOC(=O)[C@@H](C)Oc1ccc(Oc2nc3ccc(Cl)cc3o2)cc1,outcome,[1],inactive
same,outcome,[2],inactive
same,AC50,[3],24 µM (active)
same,AC50,[4],50 µM (active)
same,outcome,[5],inactive
same,outcome,[7],inactive
CC(=O)O[C@@H]1CC2CCC1(C)C2(C)C (stereo not given in full),outcome,[2],inactive
same,outcome,[3],inactive
same,outcome,[5],inactive
same,outcome,[11],inactive
same,outcome,[7],inactive
CCc1cc(C(C)(C)C)c(O)c(C(C)(C)C)c1,outcome,[12],inactive
same,AC50,[3],33.6 µM (active)
same,outcome,[4],inactive
same,AC50,[5],83.8 µM (active)
same,AC50,[11],86.2 µM (active)
same,outcome,[7],inactive
CCCCCCCCCC(=O)OC,outcome,[2],inactive
same,outcome,[3],inactive
same,outcome,[4],inactive
same,outcome,[11],inactive
same,outcome,[7],inactive
